According to PubChem BioAssay (Tox21):
Records with an inconclusive call do not appear. Entries that show only a call come without a potency. Unmarked numbers belong to inactive results. The source made the active and inactive calls. Unless noted, the call rests on the fitted dose curve.

Experiments:
[1] = qHTS assay to identify small molecule antagonists of the vitamin D receptor (VDR) signaling pathway - cell viability counter screen (AID 743225; active means well fitted curve in the direction sought with a large enough effect in the repeat runs; an effect the other way counts as inactive or inconclusive; further: nearly all actives have a fitted effect of over 50% in size)
How it was run: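 Cytotoxicity toward the VDR-bla HEK 293T line was scored by ATP-based CellTiter-Glo luminescence, read in the wells already used for the beta-lactamase readout after 16 h compound treatment under 3 nM 1-alpha,25-dihydroxyvitamin D3 stimulation.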

[2] = qHTS assay to identify small molecule agonists of the NFkB signaling pathway (AID 1159509; active means well fitted curve in the direction sought with a large enough effect in the signal ratio in the repeat runs, not every such curve was filed as active; the % refers to the signal ratio; further: series mostly up to about 61 µM)
How it was run: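 After overnight attachment, reporter cells received test compounds, DMSO or positive controls and were incubated 5 hr at 37 C. FRET substrate was then added for 1.5 hr at room temperature before dual-emission fluorescence reading.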

[3] = qHTS assay to identify small molecule agonists of the NFkB signaling pathway - cell viability counter screen (AID 1159515); further: series mostly up to about 61 µM; nearly all actives have a fitted effect of over 55% in size
How it was run: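 NFkB-bla ME-180 cells, 2,000/well, were plated overnight at 37 C, 5% CO2, then exposed to compounds in DMSO for 5 hr. After the bla FRET read, CellTiter-Glo was added to the same wells; luminescence was read after 30 min at room temperature.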

[4] = qHTS assay to identify small molecule agonists of the endoplasmic reticulum stress response signaling pathway (AID 1159516; active means well fitted activation curve with a large enough effect in the signal ratio in the repeat runs, not every such curve was filed as active; the % refers to the signal ratio)
How it was run: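 CellSensor ESRE-bla HeLa cells, carrying a beta-lactamase reporter driven by the ER stress response element, were plated overnight and exposed to compounds for 5 hr at 37 C. Reporter activity was read as FRET substrate fluorescence after 2 hr at room temperature.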

[5] = qHTS assay to identify small molecule agonists of the endoplasmic reticulum stress response signaling pathway - cell viability counter screen (AID 1159517); further: series mostly up to about 61 µM; nearly all actives have a fitted effect of over 50% in size
How it was run: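 Cells, HeLa ESRE-bla; density, 1,500/well; dosing, 5 hr at 37 C, 5% CO2; readout, CellTiter-Glo luminescence after 30 min RT.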

[6] = qHTS assay to identify small molecule antagonists of the retinoid-related orphan receptor gamma (ROR-gamma) signaling pathway - cell viability counter screen (AID 1159520; active means well fitted curve in the direction sought with a large enough effect in the repeat runs; an effect the other way counts as inactive or inconclusive; further: nearly all actives have a fitted effect of over 50% in size)
How it was run: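 Cytotoxicity was read from cellular ATP (CellTiter-Glo luminescence) after 16 hr at 37 C with 1 uM doxycycline induction. The inducer was added 2 hr after compound transfer to Tet-on ROR gamma CHO cells.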

[7] = biological target: Nuclear receptor ROR-gamma (Homo sapiens) (UniProt P51449); assay: qHTS assay to identify small molecule antagonists of the retinoid-related orphan receptor gamma (ROR-gamma) signaling pathway (AID 1159521; active means well fitted curve in the direction sought with a large enough effect in the repeat runs; an effect the other way counts as inactive or inconclusive;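 further: CHO cells with doxycycline inducible ROR-gamma driving an RORE luciferase reporter; top concentration of the series differs between compounds; nearly all actives have a fitted effect of over 50% in size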)
How it was run: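 Readout: ONE-Glo luciferase luminescence, 30 min at room temperature. System: Tet-on RORγ CHO, RORE-LUC. Sequence: compound 2 h, doxycycline 1 uM final, 16 h at 37 C.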

[8] = qHTS assay to identify small molecule agonists of the AP-1 signaling pathway - cell viability counter screen (AID 1159525); further: nearly all actives have a fitted effect of over 55% in size
How it was run: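 Luminescent ATP readout (Cell Titer Glo, 30 min RT), normalised to DMSO and tetra n-octyl ammonium bromide controls. Cells were ME-180 AP-1-bla in 0.5% dialyzed FBS Opti-MEM, with a 5 h, 37 °C compound exposure.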

[9] = qHTS assay to identify small molecule agonists of the AP-1 signaling pathway (AID 1159526)
[10] = biological target: Retinoic acid receptor RXR-alpha (Homo sapiens) (UniProt P19793); assay: qHTS assay to identify small molecule agonists of the RXR signaling pathway (AID 1159527); further: nearly all actives have a fitted effect of over 35% in size; further: potency means the concentration at half of the fitted maximal effect
Sequence of Retinoic acid receptor RXR-alpha (Homo sapiens) (P19793 whole entry, looked up): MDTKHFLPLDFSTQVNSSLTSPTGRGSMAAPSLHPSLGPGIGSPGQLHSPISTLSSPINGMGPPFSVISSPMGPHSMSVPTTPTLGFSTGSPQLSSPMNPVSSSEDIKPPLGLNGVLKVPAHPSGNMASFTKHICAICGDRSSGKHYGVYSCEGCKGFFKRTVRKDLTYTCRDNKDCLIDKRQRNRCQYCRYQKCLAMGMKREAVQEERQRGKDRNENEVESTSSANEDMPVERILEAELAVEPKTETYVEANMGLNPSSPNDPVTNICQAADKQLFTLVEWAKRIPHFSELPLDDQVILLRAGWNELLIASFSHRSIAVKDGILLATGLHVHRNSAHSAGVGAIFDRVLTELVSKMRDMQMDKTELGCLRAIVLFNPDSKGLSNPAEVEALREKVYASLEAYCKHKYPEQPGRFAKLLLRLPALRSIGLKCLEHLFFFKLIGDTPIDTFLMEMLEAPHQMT
How it was run: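 Reporter activation is measured as beta-lactamase activity via FRET substrate cleavage (emission 460/530 nm) in HEK 293T cells expressing an RXR-alpha-driven bla construct, following 16 hr compound exposure at 37 C.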

Cc1oc(=O)oc1CN1CCN(c2cc3c(cc2F)c(=O)c(C(=O)O)c2n3C(C)S2)CC1 (centres undefined)
outcome [1]: inactive | outcome [2]: inactive | outcome [3]: inactive | outcome [4]: inactive | outcome [5]: inactive | outcome [6]: inactive | outcome [7]: inactive | outcome [8]: inactive | outcome [9]: inactive | Potency [10]: inactive

CCOC(=O)CCCCCCCCC(=O)OCC
outcome [1]: inactive | outcome [2]: inactive | outcome [3]: inactive | outcome [4]: inactive | outcome [5]: inactive | outcome [6]: inactive | outcome [7]: inactive | outcome [8]: inactive | outcome [9]: inactive | Potency [10]: inactive

O=C(Oc1ccccc1C(=O)O)c1ccccc1O
outcome [1]: inactive | outcome [2]: inactive | outcome [3]: inactive | outcome [4]: inactive | outcome [5]: inactive | outcome [6]: inactive | outcome [7]: inactive | outcome [9]: inactive | Potency [10]: inactive

COc1cccc2sc(N)nc12
outcome [1]: inactive | outcome [2]: inactive | outcome [3]: inactive | outcome [4]: inactive | outcome [5]: inactive | outcome [6]: inactive | outcome [8]: inactive | outcome [9]: inactive | Potency [10]: inactive

CC(=O)c1ccc(OCC(=O)N2CCCCC2)cc1
outcome [1]: inactive | outcome [2]: inactive | outcome [3]: inactive | outcome [4]: inactive | outcome [5]: inactive | outcome [6]: inactive | outcome [8]: inactive | outcome [9]: inactive | Potency [10]: inactive

O=C(O)c1ccccc1C(=O)OCc1ccccc1
outcome [1]: inactive | outcome [2]: inactive | outcome [3]: inactive | outcome [4]: inactive | outcome [5]: inactive | outcome [6]: inactive | outcome [7]: inactive | outcome [9]: inactive | Potency [10]: inactive

O=S(=O)(O)CCO
outcome [2]: inactive | outcome [3]: inactive | outcome [4]: inactive | outcome [5]: inactive | outcome [6]: inactive | outcome [7]: inactive | outcome [9]: inactive | Potency [10]: inactive

C1=C\CC/C=C\CC/1
outcome [1]: inactive | outcome [2]: inactive | outcome [3]: inactive | outcome [4]: inactive | outcome [5]: inactive | outcome [6]: inactive | outcome [8]: inactive | outcome [9]: inactive | Potency [10]: inactive

CNCc1ccccc1
outcome [1]: inactive | outcome [2]: inactive | outcome [3]: inactive | outcome [4]: inactive | outcome [5]: inactive | outcome [6]: inactive | outcome [7]: inactive | outcome [9]: inactive | Potency [10]: inactive

CCCCCCCCCCCCCCCCCCN(C)C
outcome [2]: inactive | outcome [3]: inactive | outcome [4]: inactive | outcome [5]: inactive | outcome [6]: inactive | outcome [7]: inactive | outcome [9]: inactive | Potency [10]: inactive

O=C(Nc1cccc(C2=NCCN2)c1)Nc1cccc(C2=NCCN2)c1
outcome [2]: inactive | outcome [3]: inactive | outcome [4]: inactive | outcome [5]: inactive | activity, negative = cytotoxicity [6]: 4.97% [at 19 µM] | viability change, negative = cytotoxic [8]: 3.95% [at 15.8 µM] | activation [9]: -8.47% [at 15.8 µM] | activation [10]: 1.97% [at 15.8 µM]

C=CCOc1cc(Cl)ccc1C(=O)NCCN(CC)CC
outcome [1]: inactive | outcome [2]: inactive | outcome [3]: inactive | outcome [4]: inactive | outcome [5]: inactive | outcome [6]: inactive | outcome [7]: inactive | outcome [9]: inactive | Potency [10]: inactive

Nc1nc(=O)n([C@@H]2O[C@H](CO)[C@@H](O)[C@@H]2F)cc1I
outcome [2]: inactive | outcome [3]: inactive | outcome [4]: inactive | outcome [5]: inactive | outcome [6]: inactive | outcome [7]: inactive | outcome [9]: inactive | Potency [10]: inactive

O=c1cc(O)c(Cl)c[nH]1
outcome [1]: inactive | outcome [2]: inactive | outcome [3]: inactive | outcome [4]: inactive | outcome [5]: inactive | outcome [6]: inactive | outcome [8]: inactive | outcome [9]: inactive | Potency [10]: inactive

CCCCCCCCC(=O)OCC
outcome [1]: inactive | outcome [2]: inactive | outcome [3]: inactive | outcome [4]: inactive | outcome [5]: inactive | outcome [6]: inactive | outcome [8]: inactive | outcome [9]: inactive | Potency [10]: inactive

CO/N=C(/C(=O)N[C@@H]1C(=O)N2C(C(=O)O)=C(Cn3nnc(C)n3)CS[C@H]12)c1csc(N)n1
outcome [1]: inactive | outcome [2]: inactive | outcome [3]: inactive | outcome [4]: inactive | outcome [5]: inactive | outcome [6]: inactive | outcome [7]: inactive | outcome [9]: inactive | Potency [10]: inactive

O=C(c1ccc2c(c1)C(=O)OC2=O)c1ccc2c(c1)C(=O)OC2=O
outcome [1]: inactive | outcome [2]: inactive | outcome [3]: inactive | outcome [4]: inactive | outcome [5]: inactive | outcome [6]: inactive | outcome [7]: inactive | outcome [9]: inactive | Potency [10]: inactive

CC(C)(c1ccc(Oc2ccc3c(c2)C(=O)OC3=O)cc1)c1ccc(Oc2ccc3c(c2)C(=O)OC3=O)cc1
outcome [1]: inactive | outcome [2]: inactive | outcome [3]: inactive | outcome [4]: inactive | outcome [5]: inactive | outcome [6]: inactive | outcome [8]: inactive | outcome [9]: inactive | Potency [10]: 13.7 µM (active)

CC(C)COC(=O)/C=C/c1ccccc1
outcome [1]: inactive | outcome [2]: inactive | outcome [3]: inactive | outcome [4]: inactive | outcome [5]: inactive | outcome [6]: inactive | outcome [7]: inactive | outcome [9]: inactive | Potency [10]: inactive

NC(=O)NNC(N)=O
outcome [1]: inactive | outcome [2]: inactive | outcome [3]: inactive | outcome [4]: inactive | outcome [5]: inactive | outcome [6]: inactive | outcome [8]: inactive | outcome [9]: inactive | Potency [10]: inactive

O=S1(=O)CCCC1
outcome [2]: inactive | outcome [3]: inactive | outcome [4]: inactive | outcome [5]: inactive | outcome [6]: inactive | outcome [8]: inactive | outcome [9]: inactive | Potency [10]: inactive

CCOC(=O)CC(CC(=O)OCC)(OC(C)=O)C(=O)OCC
outcome [1]: inactive | outcome [2]: inactive | outcome [3]: inactive | outcome [4]: inactive | outcome [5]: inactive | outcome [6]: inactive | outcome [8]: inactive | outcome [9]: inactive | Potency [10]: inactive

COc1cc2c(Nc3ccc(Br)cc3F)ncnc2cc1OCC1CCN(C)CC1
outcome [2]: inactive | outcome [3]: inactive | outcome [4]: inactive | outcome [5]: inactive | outcome [6]: inactive | outcome [7]: inactive | outcome [9]: inactive | Potency [10]: inactive

CC(C)C(=O)c1ccccc1
outcome [1]: inactive | outcome [2]: inactive | outcome [3]: inactive | outcome [4]: inactive | outcome [5]: inactive | outcome [6]: inactive | outcome [8]: inactive | outcome [9]: inactive | Potency [10]: inactive

CCN(CCO)c1cccc(C)c1
outcome [1]: inactive | outcome [2]: inactive | outcome [3]: inactive | outcome [4]: inactive | outcome [5]: inactive | outcome [6]: inactive | outcome [7]: inactive | outcome [9]: inactive | Potency [10]: inactive

O=C1CC[C@H](C(=O)N2CCCCC2)N1
outcome [1]: inactive | outcome [2]: inactive | outcome [3]: inactive | outcome [4]: inactive | outcome [5]: inactive | outcome [6]: inactive | outcome [7]: inactive | outcome [9]: inactive | Potency [10]: inactive

CCNC(=O)/C=C/c1cccc(Br)c1
outcome [1]: inactive | outcome [2]: inactive | outcome [3]: inactive | outcome [4]: inactive | outcome [5]: inactive | outcome [6]: inactive | outcome [8]: inactive | outcome [9]: inactive | Potency [10]: inactive
